From PubChem BioAssay AID1259415 (National Center for Advancing Translational Sciences (NCATS), 2018)
Values joined by “and” are separate entries in the source; they are usually repeats but may differ in a detail not shown here. Equal values may be shown once. Among all 410,000 compounds or so, about 18,000 (4.4%) were called active. Not shown: some 7% with an inconclusive outcome. Rule as the data show it: active = activity change below about -60%; inconclusive = no clear call, values can overlap the other calls; inactive = above about -39%. For the sample, actives were picked, then their nearest neighbours and some compounds at random.

Assay: qHTS Assay for inhibitors of the human cytomegalovirus (HCMV)
Details: HFF cells, HCMV-luciferase reporter, 72 h; at 57.5 µM; stronger effect = lower value
In short: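 Luciferase read-out from HCMV-luciferase-infected HFFs (MOI 1 PFU/cell) 72 h post infection at 37C; compounds added after 16 h cell attachment; activity normalized between buffer-only basal and Salinomycin (10uM) inhibitor controls.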
% is scaled to controls: 0 for no effect and ±100 for the full control effect.

Which activity change, negative = inhibition does the source give for COc1ccccc1CN1CCCC(N2CCN(c3ccc(F)cc3)CC2)C1 (configuration not stated) here?
The activity change, negative = inhibition was -1.19% (inactive).

Which activity change, negative = inhibition does the source give for Cc1nn(-c2ccccc2)c(C)c1NC(=O)COc1ccc(Cl)cc1Cl here?
Its activity change, negative = inhibition is -98.7% (active).

With CC(C)CNc1ncnc2c1cnn2Cc1ccc(Cl)cc1 as the compound, how does the activity change, negative = inhibition read?
The activity change, negative = inhibition was -30.5% (inactive).

For Cc1ccc(C(=O)NC2CCCC(C)C2C)cc1S(=O)(=O)N1CCCCC1 (configuration not stated), which activity change, negative = inhibition is on record?
The activity change, negative = inhibition was -22.8% (inactive).

For CC(=O)Nc1ccc(S(=O)(=O)N(C)CC(=O)NCCC2=CCCCC2)cc1, which activity change, negative = inhibition is on record?
The activity change, negative = inhibition was -7.2% (inactive).

Which activity change, negative = inhibition does the source give for Cc1ncn2cc(-c3ccc(Cl)cc3Cl)[nH]c(=O)c12 here?
The activity change, negative = inhibition was -32.3% (inactive).

For CC1Cc2ccccc2N1CC(=O)Nc1ccc(S(N)(=O)=O)cc1 (configuration not stated), which activity change, negative = inhibition is on record?
The activity change, negative = inhibition was -32.9% (inactive).

With CC(=NNC(N)=O)c1ccc(Cl)c(-n2cccc2)c1 as the compound, how does the activity change, negative = inhibition read?
The activity change, negative = inhibition was 25.6% (inactive).

Which activity change, negative = inhibition does the source give for COc1ccccc1CNc1nc2ccc(Cl)cc2n2cnnc12 here?
The activity change, negative = inhibition was 25.8% (inactive).

With CN1CCN(Cc2nc3cc(NC(=O)COc4ccc([N+](=O)[O-])cc4)ccc3n2C)CC1 as the compound, how does the activity change, negative = inhibition read?
Its activity change, negative = inhibition is 18.6% (inactive).

For COc1ccc2c(CNCCc3ccccc3C)c(C(=O)O)n(Cc3ccccc3C)c2c1, which activity change, negative = inhibition is on record?
Its activity change, negative = inhibition is -9.03% (inactive).

Which activity change, negative = inhibition does the source give for COc1ccc2c(c1OC)C(=O)OC2Nc1nc(-c2ccccc2)cs1 (configuration not stated) here?
The activity change, negative = inhibition was -104% (active).

Which activity change, negative = inhibition does the source give for CCOC(=O)c1cc(C(=O)Nc2ccc(S(=O)(=O)Nc3ccc(OC)cc3)cc2)nn1C here?
The activity change, negative = inhibition was 2.74% (inactive).

Which activity change, negative = inhibition does the source give for O=C(CCc1ccc(S(=O)(=O)N2CCOCC2)cc1)OCC(=O)c1ccc(Br)cc1 here?
Its activity change, negative = inhibition is 49% (inactive).

Which activity change, negative = inhibition does the source give for CC(CNC(=O)c1nnc(Cc2cccc(F)c2)o1)c1ccccc1 (configuration not stated) here?
Its activity change, negative = inhibition is -15.6% (inactive).

With COc1cccc(-c2nnc(SCC(=O)N3CCC(C)CC3)o2)c1 as the compound, how does the activity change, negative = inhibition read?
Its activity change, negative = inhibition is -9.59% (inactive).

For CCc1cccc(NC(=O)Cn2nc(CC)n3c(cc4cc(C)ccc43)c2=O)c1, which activity change, negative = inhibition is on record?
The activity change, negative = inhibition was 18.4% (inactive).

For COc1cc(Br)c(-c2sc(Nc3ccccc3)n[n+]2-c2ccccc2)cc1OC, which activity change, negative = inhibition is on record?
Its activity change, negative = inhibition is 25.2% (inactive).

Which activity change, negative = inhibition does the source give for C=CCNC(=S)/N=c1/ccccn1Cc1ccccc1 here?
Its activity change, negative = inhibition is -98.8% (active).

For COCCN(CC(=O)Nc1ccccc1C)S(=O)(=O)c1ccc(S(=O)(=O)N2CCCC2)cc1, which activity change, negative = inhibition is on record?
The activity change, negative = inhibition was 26.9% (inactive).

Which activity change, negative = inhibition does the source give for CN(C)c1cccc(C(=O)Nc2nc3ccc(S(=O)(=O)NC(C)(C)C)cc3s2)c1 here?
The activity change, negative = inhibition was -29.3% (inactive).

With CC1=C(C(=O)Nc2ccccc2)C(c2ccc(C)cc2)n2nc(SCc3ccccc3C)nc2N1 (configuration not stated) as the compound, how does the activity change, negative = inhibition read?
Its activity change, negative = inhibition is 1.28% (inactive).

Which activity change, negative = inhibition does the source give for CCOC(=O)c1cnc(-n2nc(C)cc2C)nc1NNc1cc(C)nc(-c2ccccc2)n1 here?
Its activity change, negative = inhibition is -1.83% (inactive).

For CCCCc1c(-c2ccc(Br)cc2)ncn1CCc1ccccc1OC, which activity change, negative = inhibition is on record?
Its activity change, negative = inhibition is -102% (active).

Which activity change, negative = inhibition does the source give for OCCC1CN(Cc2ccc3nsnc3c2)CCN1C1CCCC1 (configuration not stated) here?
The activity change, negative = inhibition was -14.5% (inactive).

For COc1cc(Cl)c(C)cc1Nc1nnc(-n2nc(C)cc2C)c2ccccc12, which activity change, negative = inhibition is on record?
The activity change, negative = inhibition was 16.8% (inactive).

With Cn1c(=O)n(C)c2cc(S(=O)(=O)Nc3ccc(F)cc3)ccc21 as the compound, how does the activity change, negative = inhibition read?
The activity change, negative = inhibition was 41.5% (inactive).

Which activity change, negative = inhibition does the source give for O=C(c1cncc(Br)c1)N1CCN(c2ccc([N+](=O)[O-])cc2)CC1 here?
The activity change, negative = inhibition was 25.9% (inactive).

For CCOc1ccc(-c2nonc2NC(=O)c2oc3ccc(CC)cc3c2C)cc1, which activity change, negative = inhibition is on record?
The activity change, negative = inhibition was 29.2% (inactive).

With COc1ccccc1NC(=O)COc1ccc(C(=O)OCC(=O)N(C(C)C)C(C)C)cc1OC as the compound, how does the activity change, negative = inhibition read?
The activity change, negative = inhibition was -9.98% (inactive).

With CCCCNC(=O)c1nc2cc(C)c(C)cc2nc1-c1ccc(OC)cc1 as the compound, how does the activity change, negative = inhibition read?
Its activity change, negative = inhibition is 9.19% (inactive).

With S=C(NCCC1=CCCCC1)Nc1ccccc1 as the compound, how does the activity change, negative = inhibition read?
The activity change, negative = inhibition was -67% (active).

For Cc1nnc(C)n1-c1ccc(C(=O)Nc2cccc(Br)c2)cc1, which activity change, negative = inhibition is on record?
The activity change, negative = inhibition was 33.2% (inactive).

Which activity change, negative = inhibition does the source give for O=C(NC(=S)NC1CCSC1=O)c1ccccc1F (configuration not stated) here?
The activity change, negative = inhibition was -2.85% (inactive).

Which activity change, negative = inhibition does the source give for COc1cccc(CNC(=O)C2CCC(CNS(=O)(=O)c3cccs3)CC2)c1 (configuration not stated) here?
Its activity change, negative = inhibition is -3.87% (inactive).

With COc1cc(C(=O)N2CCN(c3ccc(Nc4ccc(C)cc4)nn3)CC2)cc(OC)c1OC as the compound, how does the activity change, negative = inhibition read?
Its activity change, negative = inhibition is 36.3% (inactive).

For C=CCOc1cccc(CNCc2cccnc2)c1, which activity change, negative = inhibition is on record?
The activity change, negative = inhibition was 21.4% (inactive).

For O=C(CN1C2CCC1CC(NC(=O)C1CC1)C2)NCc1ccccc1 (configuration not stated), which activity change, negative = inhibition is on record?
Its activity change, negative = inhibition is 18.9% (inactive).

With Cc1cc([N+](=O)[O-])nn1CC(=O)Nc1ccc(Cc2ccncc2)cc1 as the compound, how does the activity change, negative = inhibition read?
The activity change, negative = inhibition was -63.5% (active).

For COc1ccc(C(C)(C)C)cc1NC(=O)CN(C)C1=NS(=O)(=O)c2ccccc21, which activity change, negative = inhibition is on record?
Its activity change, negative = inhibition is 6.84% (inactive).

Which activity change, negative = inhibition does the source give for Cc1ccc(-n2cc3ccc([N+](=O)[O-])cc3n2)cc1 here?
The activity change, negative = inhibition was 46.8% (inactive).

For CC(C)COP(=O)(c1ccc(N(C)C)cc1)C(Nc1ccccc1)c1cccnc1 (configuration not stated), which activity change, negative = inhibition is on record?
The activity change, negative = inhibition was -101% (active).

With COc1ccc(-n2c(C)nc3c(cnn3-c3ccc(F)cc3)c2=O)cc1 as the compound, how does the activity change, negative = inhibition read?
Its activity change, negative = inhibition is -33.7% (inactive).

Which activity change, negative = inhibition does the source give for O=C(NCCN1C(=O)S/C(=C\c2cccnc2)C1=O)c1ccc(S(=O)(=O)N2CCCC2)cc1 here?
The activity change, negative = inhibition was 3.64% (inactive).

With O=C(CSCc1cnn(-c2ccccc2)c1-n1cccc1)NCc1ccccc1Br as the compound, how does the activity change, negative = inhibition read?
The activity change, negative = inhibition was -36.4% (inactive).

With CC1(C)N=C(SCc2ccccc2Cl)c2ccccc2N1 as the compound, how does the activity change, negative = inhibition read?
The activity change, negative = inhibition was 5.15% (inactive).

For Cc1occc1C(=O)NC1CCCN(Cc2ccc(CC(C)C)cc2)C1 (configuration not stated), which activity change, negative = inhibition is on record?
The activity change, negative = inhibition was -69.3% (active).

For CCOc1cccc2c1N[C@@H](c1ccc(C(=O)O)cc1)[C@H]1CC=C[C@@H]21, which activity change, negative = inhibition is on record?
The activity change, negative = inhibition was -5.85% (inactive).

With O=C(Cc1ccccc1)Nc1sc2c(c1C(=O)Nc1ccc(Br)cc1)CCC2 as the compound, how does the activity change, negative = inhibition read?
The activity change, negative = inhibition was 5.03% (inactive).

With CCOC(=O)CC1COCCN1C(=O)c1cc(COc2ccc(F)c(F)c2)on1 (configuration not stated) as the compound, how does the activity change, negative = inhibition read?
The activity change, negative = inhibition was 53.9% (inactive).

For Cc1cccc(NC(=O)c2nnn(CC(=O)Nc3ccc(C(C)C)cc3)c2N)c1C, which activity change, negative = inhibition is on record?
The activity change, negative = inhibition was 3.95% (inactive).

With COc1ccccc1N1CCN(CCCNC(=O)c2cnn(-c3ccccc3Cl)c2C2CCN(C(=O)OC(C)(C)C)CC2)CC1 as the compound, how does the activity change, negative = inhibition read?
Its activity change, negative = inhibition is -12.2% (inactive).

Which activity change, negative = inhibition does the source give for Cc1ccccc1C(CC(=O)c1cccs1)C(C#N)C#N (configuration not stated) here?
Its activity change, negative = inhibition is -89.2% (active).

Which activity change, negative = inhibition does the source give for CC(C)(C)c1cc(C(=O)N/N=C/c2ccc([N+](=O)[O-])s2)n[nH]1 here?
The activity change, negative = inhibition was -73.9% (active).

With O=C(c1ccc2c(c1)N(Cc1ccc(F)cc1)C(=O)c1ccccc1S2(=O)=O)N1CCN(c2ccccn2)CC1 as the compound, how does the activity change, negative = inhibition read?
The activity change, negative = inhibition was -76.7% (active) and -91.8% (active).

For COc1ccc(Cc2nc3ccc(C(=O)NCc4ccc(OC)cc4OC)cc3o2)cc1, which activity change, negative = inhibition is on record?
Its activity change, negative = inhibition is -12.1% (inactive).

With C=CCOC(=O)C1=C(C)NC(C)=C(C(=O)OCC=C)C1c1cccs1 as the compound, how does the activity change, negative = inhibition read?
Its activity change, negative = inhibition is -12.1% (inactive).
